Assay [1] concerns Wnt5a (protein binding on small-molecule microarray). The assay can be described thus: small molecules binding Wnt5a protein – biophysical, small-molecule microarray, 635/667 nm fluorescence, primary screen (AID 1142).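 Also: fluorescence read at 667 nm with signal to noise per printed feature.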 Particulars: 635 nm fluorescence, higher = more signal.
Assay [2] in a line: ATP-based viability of Huh7 replicon cells – cell-based, CellTiter-Glo luminescence, basal, 48 h, cytotoxicity control for HCV replication inhibitor project, primary screen (AID 1143).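 Also: Huh7 hepatoma cells carrying a hepatitis C replication reporter with no stimulus; test concentration not given here.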 Particulars: higher = more signal, called active from +8 up or from −8 down.
A short description of assay [3]: Pseudomonas biofilm growth suppression – PAO1 strain, BacTiter-Glo luminescence, LB-PBS, primary screen (AID 1144). Particulars: P. aeruginosa PAO1 biofilm, 12 h, higher = more signal.
Assay [4] is described as follows: basal CRE-LacZ reporter activity in PC12 – cell-based, unstimulated, primary screen (AID 1145). The settings on record: no forskolin, luminescence, 4.5 h, higher = more signal, called active from +8 up or from −8 down.
The nature of assay [5]: forskolin-driven CRE-LacZ activity in PC12 – cell-based, CRE-LacZ reporter, forskolin-stimulated, primary screen (AID 1146).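 Also: PC12 cells with 6xCRE LacZ reporter stimulated by forskolin 10 µM; beta-galactosidase reporter signal reflecting CREB driven transcription.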 The settings on record: luminescence, 4.5 h, higher = more signal, called active from +8 up or from −8 down.
In assay [6] the target is Streptavidin (Streptomyces avidinii) (UniProt P22629). Briefly: compounds binding control protein streptavidin – biophysical, small-molecule microarray, 635/667 nm fluorescence, artefact control for SMM compound annotation, primary screen (AID 1147).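 Also: signal reflects streptavidin binding to arrayed compounds as a control protein.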 The settings on record: higher = more signal.
A short description of assay [7]: probe aInhba binding on compound microarray – biochemical, small-molecule microarray, 635/667 nm fluorescence, primary screen (AID 1148).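 Also: score merges 667nm spot fluorescence with signal-to-noise for antibody binding to printed compounds.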 Particulars: higher = more signal.
The target of assay [8] is Torsin-1A (Homo sapiens) (UniProt O14656). Briefly: TOR1A wild-type binding on microarray – cell lysate, small-molecule microarray, lysate, 635/667 nm, primary screen (AID 1149). The settings on record: COS7 hTOR1A-WT lysate, 635 nm fluorescence, higher = more signal.
Assay [9] has the same target. Briefly: torsin A mutant lysate binding on microarrays – cell lysate, small-molecule microarray, COS7 lysate, 635/667 nm fluorescence, primary screen (AID 1150).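 Also: score pools 667 nm emission and signal to noise measuring lysate protein binding.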 Particulars: COS7 hTOR1A mutant lysate, 635 nm fluorescence, higher = more signal.
Assay [10] has as its system Sonic hedgehog protein (Shh). Briefly: Sonic hedgehog microarray binding compounds – biochemical, small-molecule microarray, 635/667 nm fluorescence, primary screen (AID 1151).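 Also: Shh protein binding to compounds spotted on small-molecule microarray slides; score combines spot fluorescence intensity with signal-to-noise across triplicate slides.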 The settings on record: 635 nm fluorescence, higher = more signal.
The nature of assay [11]: optical density shifts of acrAB sulA E. coli – strain DRC41, OD650, 48 h, E. coli filamentation inducer project, primary screen (AID 1152).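 Also: E. coli MC1000 strain DRC41 lacking acrAB efflux pump and sulA.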 Particulars: higher = more signal, called active from +8 up or from −8 down.
Assay [12] in a line: probe aLefty1 binding on compound microarray – biochemical, small-molecule microarray, 635/667 nm fluorescence, primary screen (AID 1153).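 Also: score merges spot fluorescence with signal-to-noise ratio from the scanned slide images.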 Particulars: higher = more signal.
The nature of assay [13]: plasmodial surface anion channel blockers, osmotic lysis – cell-based, P. falciparum Indochina, OD700, 1 h, primary screen (AID 1154). Particulars: P. falciparum Indochina infected RBC osmotic lysis, higher = more signal, called active from +8 up or from −8 down.
Assay [14] can be described thus: plasmodial surface anion channel blockers, osmotic lysis – cell-based, P. falciparum Indochina, OD700, 2 h, primary screen (AID 1155).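 Also: lysis reports solute entry through the parasite surface anion channel PSAC.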 The settings on record: P. falciparum Indochina infected erythrocytes, higher = more signal, called active from +8 up or from −8 down.
Assay [15] in a line: changes in parasitized red cell lysis, either direction – P. falciparum Indochina, OD700, 3 h, PSAC antagonist project, primary screen (AID 1156). The settings on record: P. falciparum-infected erythrocytes, osmotic lysis, higher = more signal, called active from +8 up or from −8 down.
Assay [16] in a line: plasmodial surface anion channel blockers, osmotic lysis – cell-based, P. falciparum Indochina, OD700, 18 h, primary screen (AID 1157). The settings on record: P. falciparum Indochina infected erythrocytes, osmotic lysis OD700, 18 h; higher = more signal, called active from +8 up or from −8 down.
Assay [17] in a line: S6 kinase pathway phospho-S6 level changes – cell-based, A549, cytoblot, luminescence, serum-stimulated, primary screen (AID 1158).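 Also: serum-stimulated A549 lung adenocarcinoma cells; signal is phosphorylated S6 detected by cytoblot immunostaining with HRP secondary.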 Particulars: 5 h, higher = more signal.
Assay [18] has as its target NADPH oxidase 2 (Homo sapiens) (UniProt P04839). The assay can be described thus: compounds shifting NOX2 Amplex Red fluorescence – cell-based, HEK293-NOX2, PMA-stimulated, NOX inhibitor project, primary screen (AID 1159). Also: test concentration not given here. The settings on record: 45 min, higher = more signal, called active from +8 up or from −8 down.
The target in assay [19] is NADPH oxidase 4 (Homo sapiens) (UniProt Q9NPH5). The assay can be described thus: compounds shifting NOX4 Amplex Red fluorescence – cell-based, HEK293-NOX4, tetracycline-induced, NOX inhibitor project, primary screen (AID 1160). The settings on record: HEK293-NOX4, Amplex Red H2O2 fluorescence, 45 min; higher = more signal, called active from +8 up or from −8 down.
Assay [20] addresses NADPH oxidase 5 (Homo sapiens) (UniProt Q96PH1). The assay can be described thus: compounds shifting NOX5 Amplex Red fluorescence – cell-based, HEK293-NOX5, NOX inhibitor project, primary screen (AID 1161). The settings on record: HEK293-NOX5, ionomycin, 45 min, higher = more signal.

Calls of active or inactive are those of the source. Unless noted, no rule for the calls is given here.

Sequence of NADPH oxidase 5 (Homo sapiens) (Q96PH1 whole entry, looked up): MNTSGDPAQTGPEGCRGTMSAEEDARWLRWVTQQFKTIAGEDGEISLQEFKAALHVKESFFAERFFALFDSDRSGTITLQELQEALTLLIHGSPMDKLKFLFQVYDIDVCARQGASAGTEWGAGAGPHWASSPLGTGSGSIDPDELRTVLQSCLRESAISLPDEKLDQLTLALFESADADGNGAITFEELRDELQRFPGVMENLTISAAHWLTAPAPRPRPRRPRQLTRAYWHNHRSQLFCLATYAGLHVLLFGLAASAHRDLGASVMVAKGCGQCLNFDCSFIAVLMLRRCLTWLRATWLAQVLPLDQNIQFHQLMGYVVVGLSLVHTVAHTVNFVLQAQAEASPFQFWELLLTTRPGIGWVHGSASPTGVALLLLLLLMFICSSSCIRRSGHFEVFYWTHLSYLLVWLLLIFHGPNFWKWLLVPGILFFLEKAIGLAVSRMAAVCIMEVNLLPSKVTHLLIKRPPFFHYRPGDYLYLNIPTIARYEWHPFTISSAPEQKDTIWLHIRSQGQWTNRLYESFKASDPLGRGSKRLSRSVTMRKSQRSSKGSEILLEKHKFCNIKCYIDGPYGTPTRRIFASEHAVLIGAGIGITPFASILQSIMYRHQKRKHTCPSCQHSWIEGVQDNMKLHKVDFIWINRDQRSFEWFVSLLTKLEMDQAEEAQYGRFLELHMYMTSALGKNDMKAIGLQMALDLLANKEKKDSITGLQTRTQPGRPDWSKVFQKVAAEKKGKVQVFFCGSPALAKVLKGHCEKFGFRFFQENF
Sequence of Streptavidin (Streptomyces avidinii) (P22629 whole entry, looked up): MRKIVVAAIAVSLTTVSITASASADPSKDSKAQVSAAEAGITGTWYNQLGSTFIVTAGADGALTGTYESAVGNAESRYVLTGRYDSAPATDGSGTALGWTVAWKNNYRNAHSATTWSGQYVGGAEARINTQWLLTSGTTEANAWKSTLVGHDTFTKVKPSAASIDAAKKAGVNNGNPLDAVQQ
Sequence of NADPH oxidase 2 (Homo sapiens) (P04839 whole entry, looked up): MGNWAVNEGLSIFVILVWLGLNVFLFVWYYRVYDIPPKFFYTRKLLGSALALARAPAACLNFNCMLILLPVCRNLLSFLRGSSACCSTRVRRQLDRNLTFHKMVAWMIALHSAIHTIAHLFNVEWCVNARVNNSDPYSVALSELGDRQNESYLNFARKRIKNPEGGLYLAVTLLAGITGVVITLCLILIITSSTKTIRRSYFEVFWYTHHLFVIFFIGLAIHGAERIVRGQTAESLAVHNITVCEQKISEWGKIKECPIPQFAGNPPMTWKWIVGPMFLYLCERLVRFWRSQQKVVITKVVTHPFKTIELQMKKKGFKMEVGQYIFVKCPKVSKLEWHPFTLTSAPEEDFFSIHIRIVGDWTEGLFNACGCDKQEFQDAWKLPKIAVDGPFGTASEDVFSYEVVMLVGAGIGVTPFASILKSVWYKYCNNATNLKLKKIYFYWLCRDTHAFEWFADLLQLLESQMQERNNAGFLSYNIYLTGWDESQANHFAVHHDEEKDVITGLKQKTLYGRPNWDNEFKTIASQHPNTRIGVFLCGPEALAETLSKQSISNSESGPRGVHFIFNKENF
Sequence of NADPH oxidase 4 (Homo sapiens) (Q9NPH5 whole entry, looked up): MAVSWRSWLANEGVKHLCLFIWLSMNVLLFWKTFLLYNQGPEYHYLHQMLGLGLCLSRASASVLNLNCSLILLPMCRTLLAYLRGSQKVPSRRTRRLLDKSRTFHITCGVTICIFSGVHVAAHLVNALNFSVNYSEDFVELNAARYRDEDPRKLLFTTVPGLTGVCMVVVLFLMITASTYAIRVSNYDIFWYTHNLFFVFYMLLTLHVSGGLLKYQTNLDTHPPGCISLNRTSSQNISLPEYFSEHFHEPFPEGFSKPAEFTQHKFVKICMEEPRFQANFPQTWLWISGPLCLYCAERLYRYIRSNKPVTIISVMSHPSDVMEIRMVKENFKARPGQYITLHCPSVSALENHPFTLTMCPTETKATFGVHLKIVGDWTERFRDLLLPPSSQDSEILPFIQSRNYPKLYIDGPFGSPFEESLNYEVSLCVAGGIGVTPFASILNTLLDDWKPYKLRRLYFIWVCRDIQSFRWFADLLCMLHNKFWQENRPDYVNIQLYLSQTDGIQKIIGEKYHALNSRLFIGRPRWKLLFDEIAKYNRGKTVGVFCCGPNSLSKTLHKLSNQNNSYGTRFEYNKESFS
Sequence of Torsin-1A (Homo sapiens) (O14656 whole entry, looked up): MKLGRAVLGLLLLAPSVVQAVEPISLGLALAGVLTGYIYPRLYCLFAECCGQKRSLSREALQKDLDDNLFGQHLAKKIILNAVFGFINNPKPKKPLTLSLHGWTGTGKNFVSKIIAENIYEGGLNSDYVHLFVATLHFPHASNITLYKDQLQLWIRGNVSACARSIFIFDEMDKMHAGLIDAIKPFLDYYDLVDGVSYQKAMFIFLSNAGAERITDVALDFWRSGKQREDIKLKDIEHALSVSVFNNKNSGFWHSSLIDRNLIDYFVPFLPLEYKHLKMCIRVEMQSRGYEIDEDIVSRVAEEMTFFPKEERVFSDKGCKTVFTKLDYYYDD

Turning to `CC(C)NC(=O)[C@@H]1c2ccccc2C(=O)N(Cc2cc(C(F)(F)F)cc(C(F)(F)F)c2)[C@H]1c1ccc(CO)cc1`, the composite z-score is 0.133 in assay [1]; 0.0544 in assay [6]; 0.136 in assay [7]; 0.275 in the assay with Torsin-1A (Homo sapiens) [8]; 0.0913 with Torsin-1A (Homo sapiens) [9]; 0.646 in assay [10]. The same molecule registered a composite z-score in assay [12] of 0.358. Moreover, the z-score was 0.0274 (inactive) in assay [2]; 0.71 (inactive) in [3]; 0.0279 (inactive) in [4]; 0.296 (inactive) in assay [5]; -0.464 (inactive) in [11]; 1.54 (inactive) in assay [13]. In addition, the z-score was 0.349 (inactive) in assay [14]; -0.113 (inactive) in assay [15]; 0.057 (inactive) in assay [16]; -0.167 in assay [17]; 0.513 (inactive) in assay [18]; 0.349 (inactive) in assay [19]. Besides, the z-score in assay [20] was -0.284.

With `O=C(NCc1ccccc1)[C@]1(Cc2ccccc2)N=C(c2ccc(OCCCO)cc2)O[C@@H]1c1ccccc1`, the composite z-score in [1] was 0.53; in assay [6], 0.621; in [7], 0.0053; in the assay with Torsin-1A (Homo sapiens) [8] it was -0.0377; in the assay with Torsin-1A (Homo sapiens) [9], 0.621; in assay [10] it was -0.468. The molecule further gave a composite z-score in assay [12] of -0.225. Besides, the z-score in assay [2] is -4.62 (inactive); in assay [3], -0.621 (inactive); in assay [4], -0.0576 (inactive); in [5], -1.02 (inactive); in [11], -2.04 (inactive); in assay [13], 30.1 (active). For the same molecule, the z-score was 22.5 (active) in assay [14]; 0.578 (inactive) in [15]; 2.53 (inactive) in assay [16]; -0.397 in assay [17]; 0.158 (inactive) in [18]; -0.503 (inactive) in [19]. For the same molecule, in [20], the z-score was -0.855.

Take `COCC(=C=CC[C@@H](O)c1ccccc1OCCO)C[C@@H](O)c1ccccn1`: the composite z-score in assay [1] is 0.088; in assay [6], -0.0795; in [7] it was 0.0737; in the assay with Torsin-1A (Homo sapiens) [8], 0.162; with Torsin-1A (Homo sapiens) [9] it was 0.679; in [10], 1.89. Besides, in assay [12], the composite z-score amounted to 0.235. The z-score in [2] was -0.202 (inactive); in assay [3], 1.2 (inactive); in assay [4], 1.99 (inactive); in assay [5], -0.465 (inactive); in assay [11], -0.197 (inactive); in assay [13], 8.59 (active). Moreover, the z-score in [14] was 0.801 (inactive); in assay [15] it was 0.502 (inactive); in assay [16], 0.577 (inactive); in assay [17] it was -0.456; in assay [18], -0.459 (inactive); in assay [19], -1.04 (inactive). The z-score in assay [20] was -1.31.

Regarding `CC(=O)NCCCC[C@@H]1NC(=O)[C@H]2C[C@@H](C(=O)NCCCCCN)[C@@H](c3cccc(OCCO)c3)N2C1=O`, the composite z-score is 0.292 in assay [1]; 0.688 in assay [6]; -0.102 in assay [7]; 0.455 with Torsin-1A (Homo sapiens) [8]; 0.0709 with Torsin-1A (Homo sapiens) [9]; -0.0725 in assay [10]. In addition, the composite z-score in assay [12] is 0.262. Also, the z-score in [2] is -0.532 (inactive); in assay [3], 0.00194 (inactive); in assay [4] it was -0.675 (inactive); in [5], -1.44 (inactive); in [11], 2.39 (inactive); in assay [13] it was 1.15 (inactive). Further, the z-score in assay [14] was -1.08 (inactive); in assay [15], 1.9 (inactive); in assay [16], -1.98 (inactive); in [17], 1.36; in assay [18] it was 0.0821 (inactive); in assay [19], 0.793 (inactive). Further, in [20], the z-score stood at 0.875.

On to `COc1ccccc1CN1C(=O)c2ccccc2[C@@]2(Cc3ccccc3N(C3CC3)C2=O)[C@@H]1c1ccc(CO)cc1`, for which the composite z-score in assay [1] is -0.507; in assay [6], -0.189; in [7] it was -0.125; with Torsin-1A (Homo sapiens) [8] it was -1.68; with Torsin-1A (Homo sapiens) [9] it was -0.821; in assay [10] it was -0.27. Also, the composite z-score in assay [12] was -0.235. In addition, the z-score in [2] is -0.0976 (inactive); in [3], 1.13 (inactive); in assay [4] it was 0.622 (inactive); in assay [5], -0.148 (inactive); in assay [11] it was -0.685 (inactive); in assay [13], 0.162 (inactive). For the same molecule, the z-score in assay [14] was -0.0183 (inactive); in assay [15] it was -0.108 (inactive); in assay [16], 0.23 (inactive); in [17] it was -0.243; in [18], -0.161 (inactive); in assay [19], 0.394 (inactive). The z-score in assay [20] was found to be 1.04.

In the case of `O=C1O[C@H](c2ccccc2)[C@H](c2ccccc2)N2[C@H]1[C@@H](C(=O)N1CCCCCCC1)[C@]1(C(=O)Nc3ccccc31)[C@H]2c1ccc(O)cc1`, the composite z-score in assay [1] was determined as 2.61; in assay [6], 4.14; in [7], 2.28; in the assay with Torsin-1A (Homo sapiens) [8], 3.49; with Torsin-1A (Homo sapiens) [9], 3.61; in [10], 1.55. Further, in [12], the composite z-score was 2.97. The z-score was -1.21 (inactive) in assay [2]; 0.387 (inactive) in assay [3]; -0.0566 (inactive) in [4]; -0.599 (inactive) in assay [5]; -0.0491 (inactive) in [11]; 0.517 (inactive) in assay [13]. Also, the z-score in assay [14] is 0.435 (inactive); in assay [15], -0.882 (inactive); in assay [16], 0.19 (inactive); in assay [17] it was -0.541; in assay [18], -4.42 (inactive); in [19], -1.03 (inactive). Also, the z-score in [20] was -3.4.

`NC(=O)NCC#Cc1ccc2c(c1)[C@]1(C(=O)N2)[C@H](c2ccc(OCCO)cc2)N2[C@H](c3ccccc3)[C@H](c3ccccc3)OC(=O)[C@H]2[C@@H]1C(=O)N1CCCCCCC1`: the composite z-score was found to be 1.4 in [1]; 3.11 in assay [6]; 1.93 in assay [7]; 0.533 in the assay with Torsin-1A (Homo sapiens) [8]; 1.02 in the assay with Torsin-1A (Homo sapiens) [9]; 1.35 in assay [10]. In [12], the composite z-score turned out to be 2.86. Besides, the z-score in assay [2] was 0.132 (inactive); in assay [3], 0.848 (inactive); in assay [4], -0.0515 (inactive); in [5] it was 0.449 (inactive); in assay [11], -1.89 (inactive); in assay [13] it was 4.46 (inactive). Also, the z-score in assay [14] was 1.05 (inactive); in assay [15] it was 0.323 (inactive); in [16], 0.565 (inactive); in assay [17], -0.0231; in assay [18], 1.9 (inactive); in [19], 1.15 (inactive). Further, the z-score in assay [20] came to 0.333.

In the case of `COC(=O)[C@]1(Cc2ccccc2CN=[N+]=[N-])N=C(c2ccc(OCCCO)cc2)O[C@@H]1c1ccccc1`, the composite z-score in assay [1] was -0.311; in assay [6], -1.05; in assay [7] it was -0.0407; with Torsin-1A (Homo sapiens) [8], -2.51; in the assay with Torsin-1A (Homo sapiens) [9] it was -1.33; in assay [10], -1.19. The molecule further had a composite z-score in assay [12] of 0.14. For the same molecule, the z-score in [2] is -4.69 (inactive); in [3] it was 0.211 (inactive); in [4], 4.85 (inactive); in [5], 0.56 (inactive); in assay [11], -0.453 (inactive); in [13], 27.8 (active). Moreover, the z-score in assay [14] was 26.4 (active); in assay [15] it was -0.232 (inactive); in [16], 6.71 (inactive); in [17] it was 0.008; in assay [18], -2.2 (inactive); in assay [19], -1.59 (inactive). Also, the z-score in [20] is -2.6.

The values are drawn from PubChem BioAssay.
